Data published in PubChem BioAssay (NCATS).
Records with an inconclusive call do not appear. Active and inactive are the calls of the source. Calls come from the whole dose curve; as a rule, active = well fitted cell-killing curve with a large enough effect; inconclusive = small, poorly fitted or top-dose-only effect, or effect the other way; inactive = flat fitted curve, though single readings scatter.

Columns and labels:
Experiment in all cases: Primary qHTS to identify gynecologic anti-cancer compounds using libraries of approved drugs and bioactive compounds (AID 1345084); note: nearly all actives have a fitted effect of over 55% in size
[1] = system: C33A; conditions: Gynecologic cancer cell panel viability, ATPlite luminescence, 48 h; series mostly up to 57.5 µM
In short: (§1)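 Luminescence from the ATPlite ATP-monitoring reagent indicates viable cell number; lower signal means cytotoxicity. Cells received compound 16 h after seeding and were exposed for 48 h across five concentrations.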

[2] = system: CAOV3; conditions: Gynecologic cancer cell panel viability, ATPlite luminescence, 48 h; series mostly up to 57.5 µM
In short: as §1

[3] = system: CASKI; conditions: Gynecologic cancer cell panel viability, ATPlite luminescence, 48 h; series mostly up to 57.5 µM
In short: as §1

[4] = system: Es-2; conditions: Gynecologic cancer cell panel viability, ATPlite luminescence, 48 h; series mostly up to 57.5 µM
In short: as §1

[5] = system: HeLa; conditions: Gynecologic cancer cell panel viability, ATPlite luminescence, 48 h; series mostly up to 57.5 µM
In short: as §1

[6] = system: Hek293T; conditions: Gynecologic cancer cell panel viability, ATPlite luminescence, 48 h, control line for the selectivity index; series mostly up to 57.5 µM
In short: as §1

[7] = system: JEG-3; conditions: Gynecologic cancer cell panel viability, ATPlite luminescence, 48 h; series mostly up to 57.5 µM
In short: as §1

[8] = system: OV90; conditions: Gynecologic cancer cell panel viability, ATPlite luminescence, 48 h; series mostly up to 57.5 µM
In short: as §1

[9] = system: PA-1; conditions: Gynecologic cancer cell panel viability, ATPlite luminescence, 48 h; series mostly up to 57.5 µM
In short: as §1

[10] = system: Tov-21-G; conditions: Gynecologic cancer cell panel viability, ATPlite luminescence, 48 h; series mostly up to 57.5 µM
In short: as §1

[11] = system: Tov112D; conditions: Gynecologic cancer cell panel viability, ATPlite luminescence, 48 h; series mostly up to 57.5 µM
In short: as §1
% is set by controls: 0 for no effect and ±100 for the full control effect.

CC(=O)O[C@@H]1[C@@H](O)[C@H](O[C@H]2CC[C@]34C[C@]35CC[C@]3(C)[C@@H]([C@@]6(C)CC[C@@H](C(C)(C)O)O6)[C@@H](O)C[C@@]3(C)[C@@H]5C[C@H](O[C@@H]3O[C@H](CO)[C@@H](O)[C@H](O)[C@H]3O)[C@H]4C2(C)C)OC[C@H]1O
inactive: Potency [1] | Potency [2] | Potency [3] | Potency [4] | Potency [5] | Potency [6] | Potency [7] | Potency [8] | Potency [9] | Potency [10] | Potency [11]

CCCC1(c2ccccc2)NC(=O)N(CC(=O)N(C)Cc2c(F)cccc2Cl)C1=O (centres undefined)
inactive: Potency [1] | Potency [2] | Potency [3] | Potency [4] | Potency [5] | Potency [6] | Potency [7] | Potency [8] | Potency [9] | Potency [10] | Potency [11]

CC1OC(OC2C(OC3C(O[C@H]4CC[C@@]5(C)C(CC[C@]6(C)C5C(=O)C=C5C7CC(C)(C)CC(O)[C@]7(C)CC[C@]56C)C4(C)C)OC(C(=O)O)C(O)C3O)OCC(O)C2O)C(O)C(O)C1O (some centres undefined)
inactive: activity change, negative = cytotoxicity [1] -11.1% [at 11.6 µM] | activity change, negative = cytotoxicity [2] -11.1% [at 11.6 µM] | activity change, negative = cytotoxicity [3] -7.33% [at 11.6 µM] | activity change, negative = cytotoxicity [4] -2.72% [at 11.6 µM] | activity change, negative = cytotoxicity [5] 6.46% [at 11.6 µM] | activity change, negative = cytotoxicity [6] -13.7% [at 11.6 µM] | activity change, negative = cytotoxicity [7] -7.16% [at 11.6 µM] | activity change, negative = cytotoxicity [8] -4.31% [at 11.6 µM] | activity change, negative = cytotoxicity [9] -3.12% [at 11.6 µM] | activity change, negative = cytotoxicity [10] 2.59% [at 11.6 µM] | activity change, negative = cytotoxicity [11] -1.77% [at 11.6 µM]

Cc1nc(C)c(-c2ccc(C3CCC(CC(=O)O)CC3)cc2)nc1C(N)=O (centres undefined)
inactive: Potency [1] | Potency [2] | Potency [3] | Potency [4] | Potency [5] | Potency [6] | Potency [7] | Potency [8] | Potency [9] | Potency [10] | Potency [11]

OCC(CO[C@@H]1O[C@H](CO)[C@@H](O)[C@H](O)[C@H]1O)c1ccc2c(c1)OCO2 (some centres undefined)
inactive: Potency [1] | Potency [2] | Potency [3] | Potency [4] | Potency [5] | Potency [6] | Potency [7] | Potency [8] | Potency [9] | Potency [10] | Potency [11]

Cc1ccccc1CN1C2=NCCN2C(=O)C2=C1CCN(Cc1ccccc1)C2
inactive: Potency [1] | Potency [2] | Potency [3] | Potency [4] | Potency [5] | Potency [6] | Potency [7] | Potency [8] | Potency [9] | Potency [10] | Potency [11]

C=C(C(=O)O)[C@@H]1CC[C@@]2(C)CC[C@H](O)[C@@]2(C(C)=O)C1
inactive: Potency [1] | Potency [2] | Potency [3] | Potency [4] | Potency [5] | Potency [6] | Potency [7] | Potency [8] | Potency [9] | Potency [10] | Potency [11]

CC(=O)c1ccc2c(c1)C(O)C(C(C)(C)O)O2 (centres undefined)
inactive: Potency [1] | Potency [2] | Potency [3] | Potency [4] | Potency [5] | Potency [6] | Potency [7] | Potency [8] | Potency [9] | Potency [10] | Potency [11]

CC1(C)CC[C@]2(C(=O)O[C@@H]3O[C@H](CO)[C@@H](O)[C@H](O)[C@H]3O)CC[C@]3(C)C(=CCC4[C@@]5(C)C[C@@H](O)[C@H](O)[C@](C)(C(=O)O)C5CC[C@]43C)C2C1O (some centres undefined)
inactive: Potency [1] | Potency [2] | Potency [3] | Potency [4] | Potency [5] | Potency [6] | Potency [7] | Potency [8] | Potency [9] | Potency [10] | Potency [11]

OC[C@@]1(O)CO[C@@H](OC[C@H]2O[C@@H](Oc3c[nH]c4ccccc34)[C@H](O)[C@@H](O)[C@@H]2O)[C@@H]1O
inactive: Potency [1] | Potency [2] | Potency [3] | Potency [4] | Potency [5] | Potency [6] | Potency [7] | Potency [8] | Potency [9] | Potency [10] | Potency [11]

CC(O)/C=C/C1C(C)C(O[C@@H]2O[C@H](CO)[C@@H](O)[C@H](O)[C@H]2O)C(O)CC1(C)C (some centres undefined)
inactive: Potency [1] | Potency [2] | Potency [3] | Potency [4] | Potency [5] | Potency [6] | Potency [7] | Potency [8] | Potency [9] | Potency [10] | Potency [11]

C=C1C(=O)OC2C1C(O)CC1(C)C(O)CCC(C=O)C21 (centres undefined)
inactive: Potency [1] | Potency [2] | Potency [3] | Potency [4] | Potency [5] | Potency [6] | Potency [7] | Potency [8] | Potency [9] | Potency [10] | Potency [11]

C=CC1C(OC2OC(CO)C(O)C(O)C2O)OC=C(C(=O)OC)C1CC(=O)OCC1C(C)C(O)CC1C(CO)COC(=O)CC1C(C(=O)O)=COC(OC2OC(CO)C(O)C(O)C2O)/C1=C\C (centres undefined)
inactive: activity change, negative = cytotoxicity [1] 0.0118% [at 11.6 µM] | activity change, negative = cytotoxicity [2] 12.7% [at 11.6 µM] | activity change, negative = cytotoxicity [3] 1.02% [at 11.6 µM] | activity change, negative = cytotoxicity [4] -2.47% [at 11.6 µM] | activity change, negative = cytotoxicity [5] 2.07% [at 11.6 µM] | activity change, negative = cytotoxicity [6] 1.07% [at 11.6 µM] | activity change, negative = cytotoxicity [7] 0.819% [at 11.6 µM] | activity change, negative = cytotoxicity [8] 16.4% [at 11.6 µM] | activity change, negative = cytotoxicity [9] -12.5% [at 11.6 µM] | activity change, negative = cytotoxicity [10] -4.06% [at 11.6 µM] | activity change, negative = cytotoxicity [11] -1.58% [at 11.6 µM]

COc1ccc(CNC(=O)c2sc3nc(C)cc(C)c3c2N)cc1
inactive: Potency [1] | Potency [2] | Potency [3] | Potency [4] | Potency [5] | Potency [6] | Potency [7] | Potency [8] | Potency [9] | Potency [10] | Potency [11]
